Results on 33 molecules are retold here after PubChem BioAssay (NCI).

This is part of a sample that, as a whole, favours compounds with a hit. Of some 83,000 tested, about 20% had one in any assay.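 For each line, cells grew in 96-well plates with the test compound present at a single concentration for 48 hours.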 The source made the active and inactive calls. Rule for the calls: active = growth percent below 10; inactive = the rest.

The first assay deals with RXF 393 renal. Nature of the assay: NCI-60 one-dose screen, 48 h (100 = growth as untreated, 0 = no growth, -100 = all killed). The note with it: 10 µM unless noted.
For `O=C(O)c1ccc2cccnc2c1O`, the growth was 27.7% (inactive).
On the same count and under the same terms, for `CC[C@@H](c1ccc(O)c(O)c1)[C@@H](CC)c1ccc(O)c(O)c1` the value was 71.5% (inactive); for `Cc1ccc(NC(=O)c2sc3nc4c(cc3c2N)C(=O)CCC4)cc1`, 108% (inactive).
With `CCOC(=O)/C=C1/SC(=Nc2ccc(C#N)cc2)N(Cc2ccco2)C1=O`, the growth was -23.9% (active).
For the molecule `COP(=O)(OC)C(c1ccc(O)cc1)(c1ccc(O)cc1)c1ccc(O)cc1`, the growth is 67.2% (inactive).
Still for that read-out and setting: then `COc1ccccc1-n1c(-c2ccc(O)cc2C)cn2c3c(=O)[nH]c(=O)n(C)c3nc12`, with 72.4% (inactive).

The test system of a further assay is SF-268 CNS. Described as above. The following applies: 10 µM unless noted.
Consider `COc1ccc2ncccc2c1Cc1c(OC)ccc2ncccc12`, for which the growth is 84.2% (inactive).
Consider `COc1cc(C2CC(C3C(=O)N(C)C(=O)N(C)C3=O)=NN2c2cc(Cl)cc(Cl)c2)cc(OC)c1OC` (stereo not drawn), for which the growth was 103% (inactive).
Same read-out and setting: for `Cc1sc2nc(NCc3ccccc3)[nH]c(=O)c2c1C` the value was 74.2% (inactive).
On the same count and under the same terms, for `Cc1cc2c(cc1C)[n+](Cc1ccc3ccccc3n1)cn2Cc1ccc2ccccc2n1` the value was 16.8% (inactive).
On the same count and under the same terms, for `COc1cc(/C=C2\CN(S(=O)(=O)c3ccc(C)cc3)C/C(=C\c3cc(CN4CCOCC4)c(O)c(OC)c3)C2=O)cc(CN2CCOCC2)c1O` the value was 7.91% (active).
Turning to `O=C1NCCc2c1noc2-c1ccccc1`, the growth is 93.7% (inactive).
On the same count and under the same terms, for `C[C@]12CCC(=O)C=C1CC[C@H]1[C@@H]3C[C@@H](O)[C@](O)(C(=O)CO)[C@@]3(C)C[C@H](O)[C@@]12F` the value was 85.5% (inactive).
As to `C/C(=C\CCc1ccsc1)CC/C=C(\C)CCCN1CCSCC1`, the growth was 103% (inactive).
On the same count and under the same terms, then `COC(=O)Nc1ccc2ccc3c(NC(=O)OC)ccc4ccc1c2c43` (tested in a mixture with another compound), with 67.7% (inactive); and `O=C(Nc1nc2c(C(F)(F)F)cccc2s1)c1cc(Cl)ccc1O`, with 21.2% (inactive).
Same read-out and setting: for `COc1cc(C2=NN(C=O)C(c3cccc(Nc4ccnc5cc(Cl)ccc45)c3)C2)cc(OC)c1OC` (stereo not drawn) the value was 74.2% (inactive).
The same measure, in the same setting: then `COc1cccc(-c2nc(-c3ccc(N)cc3)co2)c1`, with 128% (inactive); and `C[C@@H]1[C@H]2[C@H](C=C3[C@@H]4CC[C@H]5Cc6nc7c(nc6C[C@]5(C)[C@H]4C[C@@H](O)[C@@]32C)C[C@@H]2CC[C@H]3C4=C[C@@H]5O[C@@]6(CC[C@](C)(CO)O6)[C@@H](C)[C@@]5(O)[C@@]4(C)[C@H](O)C[C@@H]3[C@@]2(C)C7)O[C@]12CCC(C)(C)O2`, with 31.2% (inactive); and `O=C(CNC(=O)c1cccc2ccccc12)Nc1ccccc1Oc1cccc(O)c1`, with 49.9% [5 µM] (inactive).
For the molecule `CCN(CC)CCNCC(=O)Oc1ccc(/C=C/C(=O)CC(=O)/C=C/c2ccc(OC(=O)CNCCN(CC)CC)c(OC)c2)cc1OC`, the growth was 13.5% (inactive).
On the same count and under the same terms, then `COc1ccc(-c2cc(-c3nnc(SCC(=O)Nc4ccc(C(C)=O)cc4)n3-c3ccccc3)c3ccccc3n2)cc1OC`, with 89.9% (inactive).
Same read-out and setting: for `COc1ccc2c(c1)[n+](=O)c(C(=O)/C=C/c1cc(OC)c(OC)c(OC)c1)c(C)n2[O-]` the value was 56.3% (inactive).
For the molecule `COc1ccc(-c2nc3sc4c(c3c(=O)[nH]2)CCCCCC4)cc1`, the growth was 48.6% (inactive).
In the case of `CC(=O)Nc1c(Cl)cc2c(c1Cl)Cc1cc([N+](=O)[O-])ccc1-2`, the growth is 101% (inactive).
For `CCN(CC)CCCCCCCNc1c2ccc(Cl)cc2nc2ccc(OC)cc12`, the growth is -59.1% (active).
For the molecule `COc1cc(/C=C/c2cc(/C=C/c3ccc(O)c(OC)c3)n(C(=O)c3ccc(Cl)cc3)n2)ccc1O`, the growth was 27% (inactive).
Take `Cc1n(Cc2ccc3ccccc3c2)c2ccccc2[n+]1Cc1ccc2ccccc2c1`: the growth is -67.6% (active).
In the case of `CCn1cnc(C[C@H](NC(=O)[C@H](CCCCNC(=O)Nc2cc(C(F)(F)F)cc(C(F)(F)F)c2)NC(=O)Nc2cc(C(F)(F)F)cc(C(F)(F)F)c2)C(=O)OC)c1`, the growth is -53.5% [100 µM] (active).
Take `O=C(Nc1cccc(-n2cc(-c3ccncc3)c(-c3cc(O)cc(Cl)c3)n2)c1)Nc1ccc(Cl)c(Cl)c1`: the growth is 16.2% (inactive).
On the same count and under the same terms, for `Oc1ccc(/C=N/Nc2nc3ccccc3s2)c(O)c1` the value was 21.6% (inactive); for `Cc1csc(C#Cc2cncc(O)c2)n1`, 131% (inactive); for `COc1cc(/C=C/C(=O)CC(=O)/C=C/c2ccc(OC(=O)CCNC34CC5CC(CC(C5)C3)C4)c(OC)c2)ccc1OC(=O)CCNC12CC3CC(CC(C3)C1)C2`, 16.5% (inactive).
